# The panel holds about 79,000 compounds, 15% with a hit somewhere; the sample as a whole holds those more often. Unmarked numbers belong to inactive results. Active and inactive are the calls of the source. Cut-off read from the data, not from the text of the source: active = growth inhibition above about 70%; inactive = the rest.
# Key:
# [1] = NCI Yeast Anticancer Drug Screen. Data for the rad50 strain (AID 155);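 note: 0% = growth of vehicle-only cultures of the same strain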; details: S. cerevisiae rad50 strain growth inhibition, stronger effect = higher value
# Procedure, shortened: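 Yeast carrying a defined DNA repair defect were exposed to test compounds, and growth was compared with vehicle-treated controls to give percent inhibition.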
# [2] = NCI Yeast Anticancer Drug Screen. Data for the mec2-1 strain (AID 157); details: S. cerevisiae mec2-1 strain, stronger effect = higher value
# Procedure, shortened: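 Using mec2-1 yeast: add compound, measure growth, express inhibition versus vehicle-treated cultures.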
# [3] = NCI Yeast Anticancer Drug Screen. Data for the sgs1 mgt1 strain (AID 161);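 note: 0% = growth of cultures given vehicle only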; details: S. cerevisiae sgs1 mgt1 strain, stronger effect = higher value
# Procedure, shortened: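 Yeast cells carrying a defined DNA-repair defect were exposed to test compounds. Growth inhibition was measured relative to vehicle-treated controls.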
# [4] = NCI Yeast Anticancer Drug Screen. Data for the cln2 rad14 strain (AID 165);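 note: 0% = growth equal to vehicle treated cultures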; details: S. cerevisiae cln2 rad14 strain, stronger effect = higher value
# Procedure, shortened: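 Yeast strain cln2 rad14, bearing defects in cell cycle control and DNA repair, serves as the test system; values reflect growth inhibition compared with vehicle.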
# [5] = NCI Yeast Anticancer Drug Screen. Data for the bub3 strain (AID 167); details: S. cerevisiae bub3 mutant strain, stronger effect = higher value
# Procedure, shortened: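 Compounds were applied to a genetically altered yeast strain carrying a cell-cycle control defect. Growth inhibition was scored against vehicle-treated controls.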
# [6] = NCI Yeast Anticancer Drug Screen. Data for the mlh1 rad18 strain (AID 175); details: S. cerevisiae mlh1 rad18 strain growth inhibition, stronger effect = higher value
# Procedure, shortened: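 Steps: expose repair-defective yeast to compound; measure growth; express inhibition against vehicle-treated controls.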
# [7] = at 5.0 µM (retest, dose inferred, filed as 0.5)
# [8] = at 50.0 µM (retest, dose inferred, filed as 5.0)
SMILES,"growth inhibition [1, 7]","growth inhibition [1, 8]","growth inhibition [2, 7]","growth inhibition [2, 8]","growth inhibition [3, 7]","growth inhibition [3, 8]","growth inhibition [4, 7]","growth inhibition [4, 8]","growth inhibition [5, 7]","growth inhibition [5, 8]","growth inhibition [6, 7]","growth inhibition [6, 8]",growth inhibition ([1]; at 50.0 µM),growth inhibition ([3]; at 50.0 µM),growth inhibition ([4]; at 50.0 µM),growth inhibition ([5]; at 50.0 µM),growth inhibition ([6]; at 50.0 µM),growth inhibition ([2]; at 50.0 µM)
CCC1CC[N-]CC1.CCC1CC[N-]CC1.N#C[S-].N#C[S-].[Cd],26%,85% (active),16%,56%,11%,71% (active),4%,54%,5%,42%,-16%,57%,,,,,,
O=C(CBr)OC1CCCCC1,73% (active),97% (active),,,55%,98% (active),24%,80% (active),60%,97% (active),69%,98% (active),91% (active),87.4% (active),10.9%,75.8% (active),90.4% (active),
O=[As](O)(O)CCc1ccccc1,-148%,-168%,,,-67%,-56%,-58%,-65%,-67%,-78%,-146%,-115%,2.3%,8.35%,17.4%,-5.95%,5.7%,
O=[N+]([O-])c1cccc([N+](=O)[O-])c1Cl,58%,96% (active),22%,96% (active),13%,88% (active),8%,12%,-12%,33%,7%,46%,,,,,,
CC(C)CCC(=O)OC1CCC2(C)C(=CCC3C2CCC2(C)C(O)CCC32)C1 (stereo not drawn),16%,23%,,,5%,27%,0%,5%,2%,15%,-2%,43%,42%,36.4%,19.2%,3.95%,72.6% (active),
C[C](=O)[Hg][O]c1ccc(N=Cc2ccccc2O)cc1,99% (active),99% (active),100% (active),100% (active),100% (active),100% (active),99% (active),99% (active),100% (active),99% (active),99% (active),99% (active),,,,,,
CCCC1CC[N-]CC1.CCCC1CC[N-]CC1.N#C[S-].N#C[S-].[Cd],31%,86% (active),10%,59%,10%,76% (active),9%,65%,8%,56%,-14%,46%,,,,,,
COc1cc(C(CC(=O)N(CCCl)CCCl)c2ccc3c(c2)OCO3)cc(OC)c1OC (stereo not drawn),3%,0%,,,13%,2%,0%,-15%,2%,-2%,-2%,0%,6.9%,20.8%,25.5%,-2.7%,46.1%,
OC(c1ccccc1)(c1ccccc1)c1ccccn1,-6%,-9%,,,-5%,5%,-6%,5%,-3%,3%,-21%,-5%,4.55%,9.4%,2.7%,13.8%,-6.2%,
COc1ccc(CN2CCCN(Cc3ccc(OC)cc3OC)C2c2ccc(N(CCCl)CCCl)cc2)c(OC)c1,2%,49%,-9%,8%,,,-8%,43%,-8%,-3%,55%,95% (active),71% (active),,30.3%,5.25%,53.9%,22.8%

# Reference: PubChem BioAssay (NCI)
